PubChem BioAssay (NCI)
The panel holds about 83,000 compounds, 20% with a hit somewhere; the sample as a whole holds those more often.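 96-well plates, one dose, 48 hours. Percent growth reported; active if below 10.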 Calls of active or inactive are those of the source.

Experiments:
Test in all cases: NCI-60 one-dose screen, 48 h (100 = growth as untreated, 0 = no growth, -100 = all killed)
Conditions in all cases: 10 µM unless noted
SK-MEL-2 melanoma = tested on: SK-MEL-2 melanoma
EKVX NSCLC = tested on: EKVX NSCLC
SN12C renal = tested on: SN12C renal
UO-31 renal = tested on: UO-31 renal
TK-10 renal = tested on: TK-10 renal
ACHN renal = tested on: ACHN renal
CAKI-1 renal = tested on: CAKI-1 renal
A498 renal = tested on: A498 renal
CCRF-CEM leukemia = tested on: CCRF-CEM leukemia
MOLT-4 leukemia = tested on: MOLT-4 leukemia

Measured: growth

CC(=O)OC(c1ccccc1)C1CCOC1=O (stereo not given)
inactive: SK-MEL-2 melanoma 96.5% | EKVX NSCLC 78.8% | SN12C renal 102% | TK-10 renal 92.4% | ACHN renal 96.5% | CAKI-1 renal 75.2% | A498 renal 98.7% | CCRF-CEM leukemia 109% | MOLT-4 leukemia 82.8%
active: UO-31 renal -82.3%

CS(=O)(=O)Nc1cc(-c2ccc3ncc(C#N)c(Nc4ccc(F)c(Cl)c4)c3c2)cnc1Cl
inactive: SN12C renal 18.2% | ACHN renal 10.2%
active: SK-MEL-2 melanoma -59.9% | EKVX NSCLC -3.93% | UO-31 renal -6.94% | TK-10 renal -21.6% | CAKI-1 renal 4.91% | A498 renal -83.6% | CCRF-CEM leukemia 0.41% | MOLT-4 leukemia -22.5%

C[n+]1ccc(CCc2c[nH]c3ccccc23)cc1
inactive: SK-MEL-2 melanoma 81.7% | EKVX NSCLC 53.9% | SN12C renal 93.7% | UO-31 renal 76.7% | TK-10 renal 81.2% | ACHN renal 90.9% | CAKI-1 renal 92.6% | A498 renal 71.9% | CCRF-CEM leukemia 101% | MOLT-4 leukemia 90.5%

CCn1cc(CNc2ccc(C(=O)Nc3cc4cc(OC)c(OC)cc4c(C)n3)cc2)cn1
inactive: SK-MEL-2 melanoma 38.7% | EKVX NSCLC 60.5% | SN12C renal 79.3% | UO-31 renal 19.8% | TK-10 renal 52.7% | ACHN renal 60.8% | CAKI-1 renal 69% | A498 renal 73.8% | CCRF-CEM leukemia 17.5% | MOLT-4 leukemia 35.2%

COC(=O)c1c2c(c(C)[n+]([O-])c1C)C(=O)C(NCc1cccc(Cl)c1)=CC2=O
inactive: SK-MEL-2 melanoma 33.7% | EKVX NSCLC 46.2% | UO-31 renal 50.6% | TK-10 renal 73.5% | ACHN renal 26.6% | CAKI-1 renal 42.2% | A498 renal 106% | CCRF-CEM leukemia 17.5%
active: SN12C renal 0.796% | MOLT-4 leukemia -12.6%

CC1(C)N=C(N)N=C(N)N1c1cccc(CCc2ccccc2)c1
inactive: SK-MEL-2 melanoma 50.3% | EKVX NSCLC 67.2% | SN12C renal 32.4% | UO-31 renal 98.5% | TK-10 renal 38.7% | ACHN renal 105% | CAKI-1 renal 107% | A498 renal 82.7% | CCRF-CEM leukemia 30.5% | MOLT-4 leukemia 30.5%

CC(C)N1C(=O)/C(=c2\sc3n(c2=O)C2C(NN=3)N(C)C(=O)N2C)c2ccccc21 (stereo not given)
inactive: SK-MEL-2 melanoma 73.5% | EKVX NSCLC 88.8% | SN12C renal 81.7% | UO-31 renal 52.7% | TK-10 renal 94.5% | ACHN renal 59.2% | CAKI-1 renal 28.6% | A498 renal 23.8% | CCRF-CEM leukemia 69.8% | MOLT-4 leukemia 71.5%

CO[C@H](C(=O)[C@@H](O)[C@@H](C)O)[C@@H]1Cc2cc3cc(O[C@H]4C[C@@H](O[C@H]5C[C@@H](O)[C@H](O)C(C)O5)[C@H](O)C(C)(O)O4)cc(O)c3c(O)c2C(=O)[C@H]1O[C@H]1C[C@@H](O[C@H]2C[C@@H](O[C@H]3C[C@@H](OC)[C@H](O)C(C)O3)[C@@H](O)C(C)O2)[C@H](O)C(C)O1 (stereo not given in full)
inactive: EKVX NSCLC 34.7% | SN12C renal 20.5% | UO-31 renal 41.7% | TK-10 renal 37% | ACHN renal 25.9% | CAKI-1 renal 68.9% | CCRF-CEM leukemia 54.5% | MOLT-4 leukemia 37.9%
active: SK-MEL-2 melanoma -54.9% | A498 renal -30.9%

CC/C=C\C[C@H](O)C/C=C1/C(=O)C=C[C@@H]1C/C=C\CCCC(=O)O
inactive: SK-MEL-2 melanoma 62.2% | EKVX NSCLC 105% | SN12C renal 46.2% | UO-31 renal 74.3% | TK-10 renal 103% | ACHN renal 84.5% | CAKI-1 renal 83.9% | A498 renal 90.9%
active: CCRF-CEM leukemia 4.11% | MOLT-4 leukemia 5.7%

Cc1ccc(N2C(=O)CCC2=O)cc1
inactive: SK-MEL-2 melanoma 84.8% | EKVX NSCLC 95.1% | SN12C renal 95.3% | UO-31 renal 97.9% | TK-10 renal 89.9% | ACHN renal 103% | CAKI-1 renal 96.9% | A498 renal 82.3% | CCRF-CEM leukemia 108% | MOLT-4 leukemia 101%

Cc1cn(-c2cc(NC(=O)c3cncc(C#Cc4c(N)ncc5ccc(F)cc45)c3)cc(C(F)(F)F)c2)cn1
inactive: SK-MEL-2 melanoma 11.4% | EKVX NSCLC 73.4% | SN12C renal 54.5% | UO-31 renal 27.4% | TK-10 renal 84.3% | ACHN renal 60.6% | CAKI-1 renal 72.1% | A498 renal 84% | CCRF-CEM leukemia 39.6% | MOLT-4 leukemia 35.6%

COc1cc(C(=O)c2c(-c3ccccc3)oc3c(OC)cccc23)cc(OC)c1OC
inactive: SK-MEL-2 melanoma 53% | EKVX NSCLC 35.3% | SN12C renal 22.1% | UO-31 renal 28.2% | TK-10 renal 61.4% | ACHN renal 17.7% | CAKI-1 renal 19.6% | CCRF-CEM leukemia 10.2% | MOLT-4 leukemia 11.4%
active: A498 renal -28%

COC(=O)c1c2c(n3ccccc13)C(=O)c1ccccc1C2=O
inactive: SK-MEL-2 melanoma 75.3% | EKVX NSCLC 70.9% | SN12C renal 53.2% | UO-31 renal 35% | TK-10 renal 80.7% | ACHN renal 38.6% | CAKI-1 renal 56% | A498 renal 67.1% | CCRF-CEM leukemia 59.1% | MOLT-4 leukemia 35.5%

Cc1c(Cl)cccc1C(=O)Nc1nc2c(s1)CN(C(=O)c1ccc(C(F)(F)F)cc1)CC2
active: A498 renal -20.1%
inactive: SK-MEL-2 melanoma 49.9% | EKVX NSCLC 49.5% | SN12C renal 30% | UO-31 renal 44.4% | TK-10 renal 64.5% | ACHN renal 25.3% | CAKI-1 renal 22.7% | CCRF-CEM leukemia 16.5% | MOLT-4 leukemia 21.8%

NS(=O)(=O)c1ccc(C(=O)NN2C(=O)c3c(Br)c(Br)c(Br)c(Br)c3C2=O)cc1
inactive: SK-MEL-2 melanoma 99% | EKVX NSCLC 99.7% | SN12C renal 97.6% | UO-31 renal 81.7% | TK-10 renal 112% | ACHN renal 106% | CAKI-1 renal 88% | A498 renal 81.7% | CCRF-CEM leukemia 101% | MOLT-4 leukemia 100%

O=C(CCSc1nnc2n(Cc3ccccc3)c(=O)c3c4c(sc3n12)CCCC4)N1CCN(c2ccccc2)CC1
inactive: SK-MEL-2 melanoma 99.1% | EKVX NSCLC 91.8% | SN12C renal 94.8% | UO-31 renal 94.5% | TK-10 renal 101% | ACHN renal 93.2% | CAKI-1 renal 92.8% | A498 renal 106% | CCRF-CEM leukemia 127% | MOLT-4 leukemia 111%

CS(=O)(=O)c1nnc(-c2ccccc2)s1
active: UO-31 renal -71.4%
inactive: SK-MEL-2 melanoma 112% | EKVX NSCLC 109% | SN12C renal 105% | TK-10 renal 113% | ACHN renal 83.9% | CAKI-1 renal 94.9% | A498 renal 91.4% | CCRF-CEM leukemia 76.5% | MOLT-4 leukemia 88.1%

CNC1=CC(=O)c2c(C(=O)OC)c(C)[n+]([O-])c(C)c2C1=O
inactive: SK-MEL-2 melanoma 70.7% | EKVX NSCLC 84% | SN12C renal 40% | UO-31 renal 90.7% | TK-10 renal 133% | ACHN renal 74.4% | CAKI-1 renal 74.4% | A498 renal 103% | CCRF-CEM leukemia 81.6% | MOLT-4 leukemia 95.6%

Cc1ccc(-c2nc(/C=C3/C(=O)Nc4ccc(F)cc43)c3ccccn23)cc1
active: ACHN renal -3.57%
inactive: SK-MEL-2 melanoma 31.9% | EKVX NSCLC 87.2% | SN12C renal 88.2% | UO-31 renal 70.2% | TK-10 renal 89.2% | CAKI-1 renal 60.5% | A498 renal 97.7% | CCRF-CEM leukemia 77.4% | MOLT-4 leukemia 77.7%

Cc1ccc(C(=O)Nc2cccc(C#Cc3cccc4[nH]nc(N)c34)c2)cc1C(F)(F)F
inactive: SK-MEL-2 melanoma 29.2% | EKVX NSCLC 92.4% | SN12C renal 65.2% | UO-31 renal 36.7% | TK-10 renal 86.6% | ACHN renal 44.7% | CAKI-1 renal 120% | A498 renal 81.2% | CCRF-CEM leukemia 52.9% | MOLT-4 leukemia 45%
